Assay results from PubChem BioAssay AID1159580 (chemical genetic matrix, 2015).
Several values for one entry are separate records, joined by “and”; a condition that tells them apart may be missing. Equal values may be shown once. Out of some 5,500 compounds screened, about 2,000 (36%) were called active. Roughly 18% stayed inconclusive and do not appear here. Cut-off read from the data, not from the text of the source: active = normalized growth mostly below about 0.91 (no sharp cut-off); inconclusive = no clear call, values can overlap the other calls; inactive = mostly above about 0.92. The list shows a part of the results.

Test: chemical genetic growth profiling, strain panel (AID 1159580);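 note: tested at 20 µM; growth read once vehicle control cultures reached saturation at 30 °C; 1 = growth at the plate median or of vehicle wells; lower values mean less growth of the strain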
Settings: S. cerevisiae deletion strains, growth OD

Measured: normalized growth

CC(=O)CC(c1ccccc1)c1c(O)c2ccccc2oc1=O (configuration not stated)
inactive: locus YAL013W, strain DEP1, active compounds read low 1.01 | locus YAL021C, strain ccr4, active compounds read low 1.01 | locus YAL026C, strain drs2, active compounds read low 0.991 | locus YAL030W, strain snc1, active compounds read low 0.991 | locus YBL061C, strain skt5, active compounds read low 0.998 | locus YBR009C, strain hhf1, active compounds read low 1 | locus YBR021W, strain FUR4, active compounds read low 0.996 | locus YBR023C, strain chs3, active compounds read low 0.996 | locus YBR171W, strain sec66, active compounds read low 0.991 | locus YBR229C, strain ROT2, active compounds read low 1 | locus YBR231C, strain swc5, active compounds read low 1 | locus YBR279W, strain paf1, active compounds read low 0.993 | locus YCL011C, strain gbp2, active compounds read low 0.999 | locus YCL016C, strain dcc1, active compounds read low 0.994 | locus YCL029C, strain bik1, active compounds read low 1.03 | locus YCL061C, strain MRC1, active compounds read low 1 | locus YCL069W, strain vba3, active compounds read low 1 | locus YCR088W, strain abp1, active compounds read low 1 | locus YDL005C, strain med2, active compounds read low 0.999 | locus YDL035C, strain GPR1, active compounds read low 1.02 | locus YDL040C, strain nat1, active compounds read low 0.994 | locus YDL074C, strain BRE1, active compounds read low 1.02 | locus YDL101C, strain DUN1, active compounds read low 1.02 | locus YDL134C, strain PPH21, active compounds read low 1.01 | locus YDL185W, strain tfp1, active compounds read low 1.01 | locus YDL192W, strain arf1, active compounds read low 1.02 | locus YDR001C, strain nth1, active compounds read low 0.993 | locus YDR069C, strain doa4, active compounds read low 1 | locus YDR101C, strain arx1, active compounds read low 1.02 | locus YDR137W, strain rgp1, active compounds read low 0.867 | locus YDR150W, strain NUM1, active compounds read low 1.01 | locus YDR159W, strain sac3, active compounds read low 1.02 | locus YDR162C, strain NBP2, active compounds read low 1.03 | locus YDR195W, strain ref2 1.01 | locus YDR297W, strain sur2, active compounds read low 1 | locus YDR318W, strain mcm21, active compounds read low 1.03 | locus YDR334W, strain swr1, active compounds read low 1 | locus YDR335W, strain msn5, active compounds read low 1.01 | locus YDR388W, active compounds read low 1 | locus YDR392W, strain spt3, active compounds read low 0.966 | locus YDR502C, strain sam2, active compounds read low 1.01 | locus YEL003W, strain gim4, active compounds read low 1.01 | locus YEL037C, strain rad23, active compounds read low 0.999 | locus YEL061C, strain CIN8 (second series), active compounds read low 0.999 | locus YEL061C, strain CIN8, active compounds read low 1.01 | locus YER015W, strain faa2, active compounds read low 0.987 | locus YER016W, strain bim1, active compounds read low 0.993 | locus YER110C, active compounds read low 1.03 | locus YER111C, strain swi4, active compounds read low 0.999 | locus YER155C, strain BEM2 (second series), active compounds read low 1.01 | locus YER155C, strain BEM2, active compounds read low 1 | locus YER167W, strain BCK2, active compounds read low 1.03 | locus YFR010W, strain ubp6, active compounds read low 1.01 | locus YGL078C, strain dbp3, active compounds read low 1.01 | locus YGL086W, strain mad1, active compounds read low 1.03 | locus YGL167C, strain pmr1, active compounds read low 0.986 | locus YGL173C, strain kem1, active compounds read low 1 | locus YGL227W, strain vid30, active compounds read low 0.988 | locus YGL240W, strain doc1, active compounds read low 1 | locus YGL248W, strain PDE1, active compounds read low 1.01 | locus YGL253W, strain hxk2, active compounds read low 1 | locus YGR078C, strain PAC10, active compounds read low 1.02 | locus YGR135W, strain pre9, active compounds read low 1.02 | locus YGR229C, strain SMI1, active compounds read low 1.02 | locus YGR252W, strain gcn5, active compounds read low 1.06 | locus YHR013C, strain ard1, active compounds read low 1.03 | locus YHR027C, strain rpn1, active compounds read low 0.994 | locus YHR030C, strain SLT2, active compounds read low 1.01 and 0.993 | locus YHR079C, strain IRE1 (second series), active compounds read low 1.01 | locus YHR079C, strain IRE1, active compounds read low 0.982 | locus YHR094C, strain hxt1, active compounds read low 1.02 | locus YHR129C, strain ARP1, active compounds read low 1 | locus YHR142W, strain chs7, active compounds read low 1.01 | locus YHR200W, strain rpn10, active compounds read low 1.02 | locus YIL066C, strain RNR3, active compounds read low 1.02 | locus YIL073C, strain SPO22, active compounds read low 1.1 | locus YIL125W, strain kgd1, active compounds read low 1.01 | locus YIR030C, strain dcg1, active compounds read low 1.02 | locus YJL092W, strain hpr5, active compounds read low 0.996 | locus YJL095W, strain BCK1 (second series), active compounds read low 0.992 | locus YJL095W, strain BCK1, active compounds read low 1.01 and 0.973 | locus YJL115W, strain asf1, active compounds read low 1 | locus YJL129C, strain trk1, active compounds read low 1.02 | locus YJL134W, strain LCB3, active compounds read low 1 | locus YJL154C, strain vps35, active compounds read low 0.995 | locus YJL164C, strain tpk1, active compounds read low 1.01 | locus YJL166W, strain qcr8, active compounds read low 1.01 | locus YJL168C, strain set2, active compounds read low 1 | locus YJL187C, strain SWE1 (second series), active compounds read low 1.02 | locus YJL187C, strain SWE1, active compounds read low 0.989 | locus YJR043C, strain POL32, active compounds read low 1.03 | locus YJR066W, strain TOR1, active compounds read low 0.925
